In ChEMBL document CHEMBL4888484, “Replenishing the malaria drug discovery pipeline: Screening and hit evaluation of the MMV Hit Generation Library 1 (HGL1) against asexual blood stage Plasmodium falciparum ,using a nano luciferase reporter read-out” (2022):
Screen size: about 150,000 compounds; about 540 (0.36%) showed an effect of 50% or more. The sample holds strong results, similar compounds and a random draw of the others, so the mix is not that of the screen.

What follows are molecules tested on Plasmodium falciparum (assay: Primary screen in NF54 nanoGlo assay, in single point, at 2uM, 72h; a lower Z score goes with more inhibition). Settings: timepoint 72 hour.
Format: functional, Erythrocyte

Row | Structure (SMILES) | % Inhibition [%] | Z score
1 | Cc1ccsc1-c1nccn1CCNC(=O)c1ccc(F)cc1 | -3 | 0.58
2 | CCn1cnc2c(N3CCC[C@H](CC(C)(C)C(N)=O)C3)ncnc21 | 8 | -1.51
3 | O=C(Cc1cccs1)N1CCC2(CCC(=O)N(CCc3cccnc3)C2)CC1 | 5 | -1.07
4 | FC(F)(F)c1cccc(-c2cc(-c3csc(-c4ccccc4)n3)on2)c1 | 1 | -0.12
5 | CC(CNC(=O)N(C)CCc1cccs1)N1CCOCC1C (centres undefined) | 5 | -0.94
6 | Cc1cccc([C@@H](NC(=O)CC2OCCCO2)C(F)(F)F)c1 | 3 | -0.38
7 | CC(=O)c1ccc(CNc2ncc(Cl)cn2)nc1C | -16 | 1.6
8 | COC(C)[C@H](C)NCC(C)c1ccccc1 (some centres undefined) | 73 | 1.55
9 | Cn1cc([C@@H]2CCCN2Cc2nccn2Cc2ccccc2)cn1 | -5 | 0.74
10 | COc1ccc(-c2cn3c(n2)CCC3)cc1 | -5 | 0.43
11 | CCOc1ccc(N2C[C@@H](C(=O)NCCc3ccco3)CC2=O)cc1 | 0 | -0.05
12 | CC(C)(C)n1cnc(C(=O)N2CCCC23CCCCC3)n1 | 0 | -0.06
13 | CCOc1cc(CNc2cccc3ccccc23)cc(Br)c1OCC(=O)NC(C)(C)C | 56 | -9.96
14 | COc1cccc(C(=O)N2CCN(C(=O)Cn3cc(Cl)cn3)CC2)c1 | -4 | 0.42
15 | Cc1ccc(-c2cn[nH]c2[C@H]2CCCN(C(=O)c3[nH]cnc3C)C2)cc1 | -5 | 0.87
16 | Cc1ccn(C2CCN(C(=O)C(C)(C)c3c[nH]cn3)CC2)n1 | -6 | 1.19
17 | Cc1nn(C(C)(C)C)c2nc(C3CC3)cc(C(=O)N3CCN(c4ccccc4)CC3)c12 | 7 | -1.07
18 | Cc1ccc(C2=C[C@@H](c3ccc(Cl)cc3)n3nc(NC(=O)c4ccccc4)nc3N2)cc1 | 84 | -8.34
19 | O=C(NCC1CC1)c1ccc2[nH]c3c(c2c1)CCCCC3 | -12 | 1.65
20 | CC(C)(C)OC(=O)N1CCC2(CC1)NN=C1C=C(N3CCN(c4ccccc4F)CC3)N=CN12 | 50 | 1.26
21 | Cc1nn(-c2ccccn2)c(O)c1C(c1ccccc1)c1c(C)nn(-c2ccccn2)c1O | 96 | -9.38
22 | C[C@@H](C(=O)OCc1cccc2cccnc12)N1CCOCC1 | -4 | 0.63
23 | CN1CCC(N2CCN(Cc3ccc4cc(O)ccc4c3)CC2)CC1 | 90 | -8.27
24 | O=C(CCc1ccc(Cl)c(F)c1)N1CC(N2CCc3ccccc3C2)C1 | -9 | 1.44
25 | CCn1c(CCc2cccc(NC(=O)Nc3ccccc3)c2)nc2ccccc21 | 1 | -0.11
26 | CC(=O)Nc1ccccc1CN(Cc1ccc(F)cc1F)C1CC1 | 9 | -0.85

Row | Structure (SMILES) | % Inhibition [%] | Z score
27 | COc1ccc(OC)c(-n2c(-c3ccccc3)cc(C(=O)N3CCN(Cc4ccccc4)CC3)c2C)c1 | -8 | 1.09
28 | C=CCOC1CCN(C(=O)CCN2CCOC2=O)CC1 | -4 | 0.57
29 | COc1cccc(C(=O)Nc2c3c(nc4ccccc24)CCCC3)c1 | 1 | -0.12
30 | C[N+]1(C/C=C/C(O)(c2ccccc2)c2ccccc2)CCCCC1 | 12 | -1.05
31 | Cc1c(-c2n[nH]c3c2CN(C(=O)c2csnn2)CC3)cccc1C(F)(F)F | -12 | 1.03
32 | COc1cccc(C(=O)N2CCN(c3cccnc3)C(=O)C2)c1OC | 9 | -1.08
33 | CC(=O)N[C@@H]1CN(Cc2nccn2Cc2ccccc2)C[C@H]1c1nccn1C | 30 | -1.12
34 | CCn1nc(-n2cnnc2)c(NS(=O)(=O)c2ccc(C)cc2)c1C | -9 | 1.53
35 | COc1ccc([C@H]2CC(=O)Nc3cccc4c3c2cn4Cc2ccccc2)cc1 | -4 | 0.51
36 | OCc1cc(CN[C@H]2CCCNc3ccccc32)ccc1F | 4 | -0.52
37 | Cc1cc(N(C)C)ccc1NC(=O)CCN1C(=O)c2ccccc2N2C(=O)CC[C@]12C | 2 | -0.43
38 | O=C(N[C@@H]1CC[C@H]2CCOc3ccccc3C(=O)N3CCN(C4CCC(F)(F)CC4)C[C@H]3C(=O)NC[C@H]1O2)C1CCOCC1 | 29 | -3.41
39 | CCN(CC)c1ccc(C(=O)Nc2ccc3nc(N4CCCC4)cc(C)c3c2)cc1 | 73 | -6.69
40 | CN1CC2(CCN(C(=O)c3ccccc3O)CC2)C[C@@H](c2ccccc2)C1=O | -14 | 1.81
41 | Cc1ccc2[nH]c3c(c2c1)C[C@@H](N1C(=O)CN(CC(C)C)C1=O)CC3 | -3 | 0.39
42 | COc1ccc(Cl)cc1-c1cc(C(=O)N2CCOCC2)ccn1 | 3 | -0.54
43 | CC1CC(N)CCN1C(=O)c1cccc(-c2noc(C3CC3)n2)c1 (centres undefined) | 56 | 0.5
44 | Cc1cc(C)n2c(C(=O)NCCNS(=O)(=O)c3ccc(Cl)cc3)nnc2n1 | -9 | 1.16
45 | Cc1nc(C)c(CC(=O)N2CCN(c3ccccc3)CC2)c(=O)[nH]1 | -33 | 3.87
46 | CC[C@@H](CNc1cc(NC2CC2)ncn1)C(=O)O | -7 | 1.58
47 | c1ccc(-c2cn3c(n2)c(-c2ccc4ccccc4n2)cc2ccccc23)cc1 | 76 | -4.16
48 | CCC(=O)Nc1ccc(Oc2c(C)c(C(=O)O)nn2-c2ccccc2C)c(S(=O)(=O)N[C@@H](C)CC)c1 | -10 | 0.97
49 | CCCN1CCN(CCCNC(=O)c2cc3cc(S(=O)(=O)N(C)C)ccc3n2CC)CC1 | -15 | 2.13
50 | O=C(Cn1ncn2nccc2c1=O)Nc1cc(Cl)cc(Cl)c1 | -3 | 0.43
51 | COc1ccc(-c2cc3n(n2)C[C@@](C)(C(=O)NCc2ccccc2OC)N(c2ccc(C)cc2)C3=O)cc1 | -4 | 0.55
52 | C[C@@H](C1CC1)N(C1CC1)S(=O)(=O)c1ccc(F)cc1F | 84 | -10.78
